SENP7 inh – inhibitors of human SENP7 protease; 330,000 tested, 1.5% active; inhibition, % at 5 µM; recombinant SENP7, Z-RLRGG-aminoluciferin luminescence, 40 min; Q9BQF6; AID 434973;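 active = inhibition above about 50% at the single test dose, limit read from the data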;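 also: plate controls were DMSO with enzyme for no effect and no enzyme buffer wells for full effect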
PPC-1+TRAIL kill – PPC-1 cancer cell killing with TRAIL present; 220,000 tested, 0.41% active; PPC-1 cells + TRAIL, ATPLite viability luminescence; AID 1443; cell killing (% activity), % at 4 µM or 5 µM;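 active = cell killing above 50% in the first pass at 4 µM, then a duplicate retest at 5 µM averaging 50% or more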;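 also: plate controls were cells with TRAIL plus DMSO for no effect and medium-only wells lacking cells for full effect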
TRAIL sens C8 – caspase-8 TRAIL sensitization; NB7+C8 cells + TRAIL, ATPlite viability luminescence; inhibition (viability loss, TRAIL sensitization), % at 10 µM; 360,000 tested, 1% active;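 active = compounds causing at least 50% loss of cell viability in the single-dose screen, relative to plate controls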
SENP8 block-1 – SENP8 protease inhibition; Q96LD8; purified SENP8, Z-RLRGG-aminoluciferin cleavage, luminescence; inhibition, % at 10 µM; 330,000 tested, 1.2% active; in the data active = inhibition above about 50%
SENP8 block-2 – SENP8 (human) protease inhibition; Q96LD8; recombinant SENP8, Nedd8 substrate fluorescence; inhibition, % at 20 µM; 360,000 tested, 0.64% active; in the data active = inhibition mostly above about 40%, no sharp cut-off; inactive = mostly below about 27%
SENP6 inh – SENP6 protease inhibition | inhibition, % at 10 µM | AID 2599 | Recombinant SENP6 catalytic domain, aminoluciferin luminescence | 330,000 tested, 1.8% active;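 active = inhibition above about 50% at the single tested dose, limit read from the data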;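 also: plate controls were DMSO wells with enzyme for no effect and DMSO wells lacking enzyme for full effect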
Target sequence (Q9GZR1 628-1112 limits assumed): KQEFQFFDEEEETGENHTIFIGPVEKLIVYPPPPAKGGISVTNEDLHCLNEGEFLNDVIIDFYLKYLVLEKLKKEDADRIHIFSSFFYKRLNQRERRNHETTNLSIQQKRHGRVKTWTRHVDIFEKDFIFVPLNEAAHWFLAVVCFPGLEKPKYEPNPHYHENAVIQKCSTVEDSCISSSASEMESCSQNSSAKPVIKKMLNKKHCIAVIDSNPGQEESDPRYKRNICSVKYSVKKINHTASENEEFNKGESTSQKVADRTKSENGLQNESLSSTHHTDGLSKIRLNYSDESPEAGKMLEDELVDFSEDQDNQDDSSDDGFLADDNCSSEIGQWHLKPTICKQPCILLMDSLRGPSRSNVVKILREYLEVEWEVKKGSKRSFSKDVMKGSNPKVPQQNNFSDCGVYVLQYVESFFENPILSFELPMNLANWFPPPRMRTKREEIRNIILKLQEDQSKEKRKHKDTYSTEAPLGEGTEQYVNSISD
SENP8 conf – SENP8 (human) inhibition, single concentration confirmation; 1,400 tested, 15% active; shares compounds with SENP8 block-2; inhibition, % at 25 µM; purified SENP8, Nedd8-AMC/pro-Nedd8 cleavage fluorescence, 30 min; AID 624319; in the data active = inhibition mostly above about 39%, no sharp cut-off; inactive = mostly below about 34%
Numbers without * were called inactive; x = no result given. Compounds with a hit are over-represented: about 3% of the library has one in this group of screens.

SMILES	SENP7 inh	PPC-1+TRAIL kill	TRAIL sens C8	SENP8 block-1	SENP8 block-2	SENP6 inh	SENP8 conf
O=C(NCc1ccccc1C(F)(F)F)C1CCC(=O)N(CCCc2ccccc2)C1 (stereo not drawn)	-9.8	x	-2.1	-15.3	3.7	-11.6	x
COc1ccc(N2C(=O)[C@@H]3[C@H](C2=O)[C@H]2c4ccccc4C=CN2[C@@H]3C(C)=O)cc1	x	-16.8	-4.9	x	62.6*	x	92.7*
Cc1nc2ccc(NC(=O)c3cc([N+](=O)[O-])cc([N+](=O)[O-])c3Cl)cc2s1	x	26.3	10.9	x	40.8*	x	25.9
CC(C)(C)c1ccc2c(c1)OC(C(=O)N/N=C/c1ccc([N+](=O)[O-])o1)CO2 (stereo not drawn)	9.7	8.4	-6.2	2.2	44.4*	1.5	15.1
CCCCN(C(=O)C(C)(C)Oc1ccc(Cl)cc1)c1c(N)n(CCC)c(=O)[nH]c1=O	2.9	x	-4.3	2.8	3.6	-3.9	x
O=[N+]([O-])c1ccc(N2CCCC2)cc1NC(c1ccccc1)c1ccccc1	1.6	5.9	11.9	-3.0	56.4*	-2.9	8.2
S=C(Nc1ccc2c(c1)OCO2)Nc1ccc2c(c1)OCO2	7.5	7.9	7.7	4.9	52.8*	36.8	21.2
Cc1ncoc1C(=O)N1CCCC(N2CCN(c3cccc(C(F)(F)F)c3)CC2)C1 (stereo not drawn)	-3.7	x	-6.6	4.8	-4.1	4.3	x
COC1c2ccccc2C(=O)N1Cc1ccc(F)cc1 (stereo not drawn)	3.5	x	-20.2	-3.6	11.4	-14.8	x
CC[C@]12c3[nH]c4ccccc4c3CCN1C(=O)C(CC(=O)NCCCN(C)C)C[C@@H]2C(=O)N1CCN(C(=O)C2CC2)CC1 (stereo partly drawn)	-6.6	x	-12.0	-9.5	17.6	-13.8	x
CCN(CC)S(=O)(=O)c1ccc(N2CCN(C)CC2)c(NC(=O)c2cc(=O)c3ccccc3o2)c1	6.5	x	-36.7	-3.8	12.2	-26.9	x
CCOC(=O)N1CCN(C(=O)CCN2C(=O)/C(=C\c3ccccc3OC)SC2=S)CC1	7.1	x	-11.0	-11.3	22.0	-12.2	x
CCOC(=O)c1c(N)c2cc([N+](=O)[O-])ccc2n1C	-8.7	9.9	5.7	0.6	47.1*	-12.8	7.4
CS(=O)(=O)N1CCN(c2ccc([N+](=O)[O-])c(NCc3ccccc3)c2)CC1	-13.0	-5.4	16.7	-8.7	44.7*	-4.2	22.7
CC(C)[C@H](NC(=O)N1CC(=O)Nc2ccccc21)C(=O)N[C@H](Cc1c[nH]c2ccccc12)C(=O)O	3.2	x	-3.4	3.8	44.0*	-15.4	-8.0
COc1ccc(OCC(=O)OCC(=O)NC2CCCCC2C)cc1 (stereo not drawn)	1.7	x	-9.2	4.9	45.6*	5.9	10.0
CC(=O)c1cccc(NC(=O)c2cc(C(C)C)on2)c1	-1.9	14.4	11.8	-3.8	20.0	16.9	x
Cc1cc(NC(=O)C2CCCCC2)nc2c1c(=O)oc1ccccc12	4.1	-24.2	33.5	0.1	2.9	-4.0	x
CC(=O)N1CSCC1C(=O)NNS(=O)(=O)c1cccc(C(F)(F)F)c1 (stereo not drawn)	2.5	2.8	5.3	-0.2	4.8	-2.4	x
Cc1ccccc1C(=O)NNC(=O)c1ccc(F)cc1	7.9	1.8	-7.8	2.5	20.8	5.3	x
COc1cc(C(=O)OCC(=O)NC(N)=O)cc(CN2C(=O)c3ccccc3C2=O)c1OC	12.2	x	-15.8	1.2	13.4	-5.5	x
COC(=O)c1sccc1-n1cccc1C(=O)C(=O)Nc1ccc(F)cc1	-14.3	10.2	-0.6	-8.4	10.6	-48.0	x
CC1CN(N=Cc2ccc([N+](=O)[O-])o2)C(=N)O1 (stereo not drawn)	x	x	6.2	x	48.1*	x	28.9
CCN1CCN(c2ccc([N+](=O)[O-])c(Sc3nc4ccccc4[nH]3)c2)CC1	7.9	15.9	-0.7	0.5	41.3*	-10.3	17.9
c1ccc(-c2noc(C3CCC3)n2)nc1	-4.8	3.6	7.2	-4.8	18.2	-19.4	x
Fc1ccc(-c2cnc(-c3cccs3)o2)cc1	21.0	13.8	10.0	1.4	-314.0	-19.3	x
O=[N+]([O-])c1ccc(N2CCN(Cc3ccccc3)CC2)c2c1no[n+]2[O-]	x	x	93.6*	x	42.0*	x	83.5*
COc1ccc(NCc2ccc([N+](=O)[O-])s2)c(OC)c1	x	0.2	-11.2	x	57.2*	x	78.4*
Cc1ccc(-c2nn(-c3ccccc3)cc2C=C2C(=O)CC(C)(C)CC2=O)cc1	3.5	x	-3.6	10.1	24.8	5.0	x
